Source: PMC12136788
Substitutions are numbered along the chain they refer to. The full ranking holds about 24,000 sequences; the median of “enrichment r” is about 0.99, and the highest 2% start at about 3.7. What follows is part of a selection rich in the highest values, with near analogues and random picks from the rest.

B1: 139258410_139258530_201_CDS_ENSG00000114115_ENST00000232219|human|control|control (ssRNA)
RNA: GGGAGUUCUACAGUCCGACGAUCGCGGGACGGCUGGAGACUGCCGGGACAGCGGCUGCCGGUGCUACGCGGGUGGUGGGCGGCCCGGAAAUGAGCGCCCUCCGGGGACAGGGGGCUCUGCGGGGCGGCGACAGCUGGAUUCCCCAACAGAGGAUUGAGCAUCA
B2: chr17:56552419:56552420:-_ENSMUSG00000013236_ENSMUST00000086828|mus_mus|mus_mus_mus_hu_False|18_28 (ssRNA)
RNA: GGGAGUUCUACAGUCCGACGAUCAAAAAAUACACUAUUUAAAAAAAAUGAAAUGUCACGGGAUACAGUUACACUGAGAGUUUUAAAAGAAAGCUGGAUUCUGGUCCUUGCCAAAAGGCAGGCAGGGGCAGAGCGGGGAGGAGCCAACAGAGGAUUGAGCAUCA
B3: chr2:65539780:65539781:-_ENSG00000198369_ENST00000356388|hu_hu|motif|central (ssRNA)
RNA: GGGAGUUCUACAGUCCGACGAUCUUUGCAAAACAACAAGCAAAAUUUCUUACUUCACUAGUAUCCUAUUCUAAUAUUGCGGAAUUUUUAGAAGUGGUGGCAACACAAUUUAAAAAAUGUUCUACUUUAGGGGUAAUGGGGAGGCAACAGAGGAUUGAGCAUCA
B4: chr17:56552419:56552420:-_ENSMUSG00000013236_ENSMUST00000086828|mus_mus|motif|central (ssRNA)
RNA: GGGAGUUCUACAGUCCGACGAUCUUUGUUUUUUUCUUAAAAAAAAAAAAGAAAAAAAGAAAAAGAAAAAAAAUAUACACGGUUAAAAAAAAAUAAGAAAAAAAAUGUUGCCAAAAGGCAGGCAGGGGAGUGCGGAAGCAGAGGCAACAGAGGAUUGAGCAUCA
B5: chr17:56552419:56552420:-_ENSMUSG00000013236_ENSMUST00000086828|mus_mus|FALSE|FALSE (ssRNA)
RNA: B4 RNA with G80U, G81A
B6: chr7:54825262:54825263:-_ENSG00000132432_ENST00000352861|hu_hu|hu_hu_hu_mus_False|48_98 (ssRNA)
RNA: GGGAGUUCUACAGUCCGACGAUCCUGCCGGCUGGGCACAAACUGCAGCAUUACCUGAUCCAUGUUUGUUGGAUGGCGGAUUGAGAGUGCCAGGGACCGUAGCUCAGGAGAGAACCGAGCCCAACGGAACCGGAAGCUGGCAACCAACAGAGGAUUGAGCAUCA
B7: chr17:64801638:64801639:+_ENSG00000154229_ENST00000413366|hu_mus|hu_hu_hu_mus_False|78_78 (ssRNA)
RNA: GGGAGUUCUACAGUCCGACGAUCUAUAUAUAUAUAUACAUAUGUACACAUAUAUAGUAAGAGCCUAGUUAAACGUGUAAAGUAGCCAUUCAUUUUUAAAAUUACAUCUACAUUAAAAAAUUAAUAUAUCUGAUAGAGUGCCAGCAACAGAGGAUUGAGCAUCA
B8: chr3:148802587:148802588:-_ENSG00000071794_ENST00000310053|hu_mus|hu_hu_hu_mus_False|28_38 (ssRNA)
RNA: GGGAGUUCUACAGUCCGACGAUCUCCAACAACUUGUCCUCUCAUAGUUCCAAAUAAAACCAAAUCUUGCUCUUCAUCACUCGUUAGGAAGUCAUCUGGAGGGAUAACAUCUUGGAAUUCAAAAUGUGGCAAGAAAGUUGAGUACAACAGAGGAUUGAGCAUCA
B9: chr1:34870196:34870197:-_ENSMUSG00000037503_ENSMUST00000047534|mus_hu|motif|central (ssRNA)
RNA: GGGAGUUCUACAGUCCGACGAUCAUCUGAGCUCAUCUCAUCAGAUUGCAUAAAAAAUUAAAAUAGUAUCAAUUGACACCGGACUGAACUGGCUCAGGAUGGAAAUUCCAUUCCUUGGCAUGGAUACGUAAGUUCAAUGCAGAGCAACAGAGGAUUGAGCAUCA
B10: chr3:95023916:95023917:-_ENSMUSG00000053192_ENSMUST00000065482|mus_mus|FALSE|FALSE (ssRNA)
RNA: GGGAGUUCUACAGUCCGACGAUCUAAAUAAAUAAAUAAAUAAAUAUAGAUAGAUAAAUAAGUACGUACAUACAUACAAACCUACAAUUCAAUUGGCAGAUUCAUCAGCACCACCAGCACAAUAGAGGGAAGAGAACAAGAUUACAACAGAGGAUUGAGCAUCA
B11: chr3:95023916:95023917:-_ENSMUSG00000053192_ENSMUST00000065482|mus_mus|motif|central (ssRNA)
RNA: B10 RNA with U82G, A83G
B12: 17587070_17598549_148_CDS_ENSMUSG00000015733_ENSMUST00000015877|mouse|control|control (ssRNA)
RNA: GGGAGUUCUACAGUCCGACGAUCGUGAAUGAUGAAUUUUGCUGCUAUACGAACCUUCUCCUCAUCGGACAACUGCUCCUCCAGAUCCGCCAUCUUCCUUCUGGCGACAGACCGUGGCGCUGGUGGCAGCAGCGGCCACCUGACCAACAGAGGAUUGAGCAUCA
B13: 33058320_33060047_1444_CDS_ENSG00000170266_ENST00000307363|human|control|control (ssRNA)
RNA: GGGAGUUCUACAGUCCGACGAUCUCCCUGGGGGAUCCCAUCCACAGCAACAUAUGCUCGAUCGUGGACUCCAUUGAGGGGUGAAGAGAGAGGUGCUGGGUUGCUGCAAUCUUGAGGAAGUGUUGUCCGGUACAGCACAAACCCCAACAGAGGAUUGAGCAUCA
B14: chr5:145543945:145543946:-_ENSG00000133706_ENST00000545646|hu_hu|hu_hu_hu_mus_True|18_98 (ssRNA)
RNA: GGGAGUUCUACAGUCCGACGAUCCUGAACGGCCAGUGGCGGGAAAUAAUCAAGCCAGUGCUCUGCUUCAGAAAACUUCACUAUGUCGUCAUCAGAGAGCCCAAGGGAUUUCAUAAUGCCCCACUGGUACUUAGAAGAUCCUGCCAACAGAGGAUUGAGCAUCA
B15: 74491169_74493004_2024_3pUTR_ENSMUSG00000020745_ENSMUST00000021091|mouse|control|control (ssRNA)
RNA: GGGAGUUCUACAGUCCGACGAUCAUCAACGGCACUCCCACACCUUUACUGUUUGAUCUACACUGCCAGUAACCACAUAGGGUGCCGUCUUAUGGAAAUCCAAGGAGGUAACAAAGUGUUCAUGCGCAUUGAGGGUCUUCAUGCCAACAGAGGAUUGAGCAUCA
B16: 72182037_72182157_980_3pUTR_ENSG00000148730_ENST00000373218|human|control|control (ssRNA)
RNA: GGGAGUUCUACAGUCCGACGAUCCCAGAGGAAAGAAAGGAAGUGGACCUCAAAACAGUGUCACAGGGUAACGCUACCAGAGUUGCACAAGCUGUGCUCUGUCCCGAGGGACGAAUACCUCAAGGUAAAAGGGAAAGCAGCUCUCAACAGAGGAUUGAGCAUCA
B17: chr10:36858571:36858572:-_ENSMUSG00000069662_ENSMUST00000092584|mus_hu|FALSE|FALSE (ssRNA)
RNA: GGGAGUUCUACAGUCCGACGAUCAUAAAAAAAUUUUAGUCGAAGAGAUCAAAAAGCAGCAGCACAGGAGGGAGGGAAAAAGGGUGGAAAAGUCGAGCACAAAAAAAGGAGCCCAAGUGUAGUUCGAAAAAAAAAGAAGUAAUACAACAGAGGAUUGAGCAUCA
B18: chr10:36858571:36858572:-_ENSMUSG00000069662_ENSMUST00000092584|mus_mus|FALSE|FALSE (ssRNA)
RNA: GGGAGUUCUACAGUCCGACGAUCAUAAAAAAUUUUUAGUCGAAGAGAUCAAAAAAGCAGCAGCGCAGGAAGGAGGGAAAAAGGUGGAAAAGUCGAGCACAAAAAAGGAGCCCAAGUGUAGUUUUUUUAAAAAAAGAAGUAAUACAACAGAGGAUUGAGCAUCA
B19: chr5:134790399:134790400:-_ENSMUSG00000060261_ENSMUST00000173341|mus_hu|FALSE|FALSE (ssRNA)
RNA: GGGAGUUCUACAGUCCGACGAUCGGGAGGCGAGAGGGGGCGAGGGGCCCGUGCGUGUCGGUCGCGCUCCUGUCACCGCCGCAUGGCCGCCCCGCAGGCAGGGCCUCGCUCAGCGCCUUGAUCCGAUCACUGGGGGACAGAGGCCAACAGAGGAUUGAGCAUCA
B20: chr22:19452774:19452775:-_ENSG00000070010_ENST00000399523|hu_hu|hu_hu_hu_mus_False|28_58 (ssRNA)
RNA: GGGAGUUCUACAGUCCGACGAUCCUUCUCAUUGUAGUUGAUAGCAAUCACAUCUCCAGUCGUCAGACAGGCGAAGUUCCUAAGUGCAUUUUCUAAUACCGCUUUAGGGUUGGUGAUAUCCAGGAAGUCUGGGCUCUGAGGCUGCAACAGAGGAUUGAGCAUCA
B21: chr14:59855892:59855893:+_ENSMUSG00000035469_ENSMUST00000043227|mus_mus|motif|central (ssRNA)
RNA: GGGAGUUCUACAGUCCGACGAUCGCUUCCAUUAUUAUAUCAGAAGAAAACAUUAAUUUCAAUAAUAGUUUCUUGCUUUCGGUGAUUAUAACCAAAACCAAGUAGAAAAAUAAAAAGAUUGCAUUUAAAAAAAAUUUGCAAACCCAACAGAGGAUUGAGCAUCA
B22: chr2:42509997:42509998:+_ENSG00000143924_ENST00000318522|hu_hu|FALSE|FALSE (ssRNA)
RNA: GGGAGUUCUACAGUCCGACGAUCUCGCUGAGUUCUCUCCUCAUAAUUAAAUAGUACUACUACUGAUGCAAUGAAAUAAACUAUUUUCCCGGUCGGAAGAAGGUAAACAUUAGCUCUACAGUCCUUUCCUCGAUAACCAUAUGCCAACAGAGGAUUGAGCAUCA
B23: chr14:59855892:59855893:+_ENSMUSG00000035469_ENSMUST00000043227|mus_hu|motif|central (ssRNA)
RNA: GGGAGUUCUACAGUCCGACGAUCUUCCAUUAUUACAUUAGAUGAAAAAAUCAAUUCAAAUAAGAGUUGUCAUAUCCUGCGGUGAUUAACAAAAAAACAAGUAGAAAAAUAAGAGAGUGUAUUUAAAAAAAAUAAUCAAAUGCUCAACAGAGGAUUGAGCAUCA
B24: chr3:119456006:119456007:-_ENSMUSG00000028134_ENSMUST00000029780|mus_hu|FALSE|FALSE (ssRNA)
RNA: GGGAGUUCUACAGUCCGACGAUCAAUAUGAAGUACACGAGAAGGAGCACCAUCCAUUUUAUCUUCUCCUUUAAAUUUUUUACUAUCAUUACCAUUGGCUGUAACUACCAUGCUGCUCAUAUUAGAGUUCGGACUACUGAGAACCAACAGAGGAUUGAGCAUCA

biological target: T1, UNK ZnF1-3 (human, UniProt Q9C0B0 31-174); experiment: nsRBNS (natural sequence RNA bind-n-seq); RBNS binding buffer (assumed for nsRBNS): 25 mM Tris pH 7.5, 150 mM KCl, 3 mM MgCl2, 0.01% Triton X-100, 500 ug/ml BSA, 20 U/ml SUPERase-In, 4 C; UNK is unkempt and MSI1 is Musashi-1; names of the RNAs are library labels; protein concentration not given here; high values mean tight binding
T1 sequence: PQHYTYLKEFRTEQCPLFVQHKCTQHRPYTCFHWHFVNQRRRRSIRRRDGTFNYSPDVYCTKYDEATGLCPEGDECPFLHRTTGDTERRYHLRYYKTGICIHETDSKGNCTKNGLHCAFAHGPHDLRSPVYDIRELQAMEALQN

Compared with B1, B2 is higher in binding signal: 1.1 enrichment R for the first, 3.67 enrichment R for the second.

Compared with B3, B4 is higher in binding signal: 3.44 enrichment R for the first, 15.8 enrichment R for the second.

Going from B5 to B6, the binding signal falls from 19.2 enrichment R to 1.44 enrichment R.

First: B7
Second: B8
The binding signal of the first is higher: 1.53 enrichment R for the first, 1.19 enrichment R for the second.

First: B9
Second: B10
The binding signal of the first is lower: 1.43 enrichment R for the first, 7.35 enrichment R for the second.

First: B11
Second: B12
The binding signal of the first is higher: 19.9 enrichment R for the first, 0.822 enrichment R for the second.

B13 and B14 are the same in binding signal: 0.932 enrichment R for the first, 0.932 enrichment R for the second.

Compared with B15, B16 is higher in binding signal: 0.744 enrichment R for the first, 0.893 enrichment R for the second.

Compared with B17, B18 is higher in binding signal: 4.29 enrichment R for the first, 11.7 enrichment R for the second.

Compared with B19, B20 is lower in binding signal: 0.997 enrichment R for the first, 0.837 enrichment R for the second.

Going from B21 to B22, the binding signal falls from 4 enrichment R to 0.867 enrichment R.

Going from B23 to B24, the binding signal falls from 6.68 enrichment R to 4.17 enrichment R.
